± gives the standard deviation of the averaged measurements.
The compounds below were run on HCC1569 (assay: cell number relative to DMSO (% of DMSO); higher = more cells (less growth inhibition / toxicity)). Settings: concentration: 10 µM; 24 h.
How it was run: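 Using 384-well plates with 800 cells per well in RPMI plus 10% FBS, HCC1569 and TDF cells were exposed to compounds at 10 µM, in triplicate, for 24 h at 37 °C. Imaging of six fields per well at ×10 followed H1.0 and DAPI staining. The reported quantity, H1.0 nuclear intensity or cell number, is a median of replicates given as percent of the plate control, and HCC1569 values were smoothed for positional effects.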
In the case of `CC12C=CC(=O)C=C1CCC1C2C(O)CC2(C)C1CCC2(O)C(=O)CO` (stereo unspecified) [Prednisolone], the cell number is reported as 100. For `CC(N)(Cc1ccc(O)c(O)c1)C(=O)O` (racemic), the cell number was 101. `COc1c2occc2cc2ccc(=O)oc12` [Xanthotoxin] showed a cell number of 101. Work on `CC1CCN(CCC2CCCN2S(=O)(=O)c2cccc(O)c2)CC1.Cl` (stereo unspecified) yielded a cell number of 102. For `Cl.c1ccc(-n2c(C3=NCCN3)cc3ccccc32)cc1`, the cell number was 98.8. In the case of `Oc1cccc(-c2nc(N3CCOCC3)c3oc4ncccc4c3n2)c1`, the cell number is reported as 56.8. Work on `CC[N+](CC)(CC)CC(=O)Nc1c(C)cccc1C.[Br-]` [Lidocaine N-ethyl bromide quaternary salt] yielded a cell number of 106. In the case of `CC1CNCCN1S(=O)(=O)c1cccc2cnccc12.Cl.Cl` (stereo unspecified) [H-7 dihydrochloride], the cell number is reported as 96.8. `C1CCC(C(CC2CCCCN2)C2CCCCC2)CC1.O=C(O)C=CC(=O)O` (stereo unspecified) showed a cell number of 19. `CCCCCC=CCC=CCCCCCCCCCCCC(=O)O` [13(Z),16(Z)-Docosadienoic acid] was tested, and the cell number was 100. `O=c1ccc2cc(O)c(O)cc2o1` [Esculetin] gave a cell number of 101. With `CN1C(=O)CCC1c1cccnc1` (single isomer, unassigned; (-)) [(-)-Cotinine] the cell number was 102 ± 1.1. `CC1(C)CC=C(c2ccccc2)c2cc(/C=C/c3ccc(C(=O)O)cc3)ccc21` showed a cell number of 99.1. With `COc1ccccc1N1CCN(CCCCNC(=O)c2ccc3ccccc3c2)CC1` the cell number was 99.1. Compound `O=C([O-])c1cc2cc(Cc3cccnc3)ccc2o1.[Na+]` [Furegrelate sodium] has a cell number of 102. In the case of `CC(C)Cc1ccc(CC(=O)O)cc1` [(4-isobutylphenyl)acetic acid], the cell number is reported as 101. For `CC1=C(C)C(=O)C(CCCCC#CCCCC#CCO)=C(C)C1=O` [Docebenone], the cell number was 93.3. `CCCCC(C)(C)C(O)C=CC1C(O)CC(=O)C1CC=CCCCC(=O)O` (stereo unspecified) [16,16-Dimethyl-prostaglandin E2] gave a cell number of 100. For `CC(C=Cc1cccc(Oc2ccc(F)cc2)c1)N(O)C(N)=O` (stereo unspecified), the cell number was 102. `Cc1ccc2c(c1)C(N1CCN(C)CC1)=Nc1cccnc1N2` was tested, and the cell number was 103. Compound `CCn1cc(C(=O)O)c(=O)c2cc(F)c(N3CCN(C)CC3)cc21.CS(=O)(=O)O.O.O` [Pefloxacine mesylate dihydrate] has a cell number of 103. For `CCCCC1CCC(c2nc(-c3ccncc3)no2)CC1` (stereo unspecified) [4-[5-(4-butylcyclohexyl)-1,2,4-oxadiazol-3-yl]pyridine], the cell number was 94.1. `O=C([O-])c1cc(=O)c2c(OCC(O)COc3cccc4oc(C(=O)[O-])cc(=O)c34)cccc2o1.[Na+].[Na+]` [Disodium Cromoglycate] showed a cell number of 98.4. `CC1=CC(=O)C2=C(C)CCC3C(C)C(=O)OC3C12` (stereo unspecified) [Leucomisine] gave a cell number of 99.3. `Cl.NCCNC(=O)c1ncsc1-c1cccc(F)c1` [Ro 41-1049 hydrochloride] was tested, and the cell number was 97.5. For `CCCCCCCCC=CCCCCCCCCCC(=O)O` [11(E)-Eicosenoic acid], the cell number was 102. `CCC=CCC=CCC=CCC=CCC=CCC=CCCC(=O)O` [Docosahexaenoic acid] gave a cell number of 99.8 ± 4.3. Compound `CS(=O)c1ccc(-c2nc(-c3ccc(F)cc3)c(-c3ccncc3)[nH]2)cc1.Cl` (stereo unspecified) has a cell number of 88.9. `C[C@H]1CN(C[C@H](Cc2ccccc2)C(=O)NCC(=O)O)CC[C@@]1(C)c1cccc(O)c1` was tested, and the cell number was 94.4. `O=C1NC(C(=O)O)CS1` (stereo unspecified) [Procysteine] was tested, and the cell number was 101. Compound `COC(=O)C1C2CC3c4[nH]c5cc(OC)ccc5c4CCN3CC2CC(OC(=O)c2cc(OC)c(OC)c(OC)c2)C1OC` (single isomer, unassigned; (-)) [(-)-Isoreserpine] has a cell number of 98.9. Compound `Cc1cc2nc3c(=O)[nH]c(=O)nc-3n(C)c2cc1C=O` has a cell number of 99.8. Compound `O=C1c2c(O)cc(O)cc2O[C@H](c2cc(O)c(O)c(O)c2)[C@H]1O` has a cell number of 95.8. With `CCCCCCCC/C=C\CCCCCCCC(=O)NCC(=O)O` [[(9Z)-9-octadecenoylamino]acetic acid] the cell number was 99.2. `CCCCCCCCCCCCCCC(O)C(O)C(N)CO` (stereo unspecified) [Phytosphingosine] was tested, and the cell number was 98.8. For `CC1C(=O)OC2C(O)C34C5CC(C(C)(C)C)C36C(OC(=O)C6O)OC4(C(=O)O5)C12O` (stereo unspecified) [Ginkgolide B], the cell number was 104.
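Note: TDF denotes transformed human dermal fibroblasts of mesenchymal origin.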
